# Article PMC11062922 (Nature Chemical Biology, 2023)
# Read-outs that look alike come from different tables or passages of the source.
# Experiments:
# Design in all cases: species or system human, MV4-11 + K-562 + COLO205 + SK-N-BE2 + OVCAR-8
# ADCK1 = conditions: read-out: apparent Kd; compound concentrations: 100 nM and 1000 nM (sheet 'Samples'), CATDS: 1.95230654661257E-2; n = 1
# AKT1 = conditions: read-out: apparent Kd; compound concentrations: 100 nM and 1000 nM (sheet 'Samples'), CATDS: 2.9179929134034902E-2; n = 1
# AKT2 = conditions: read-out: apparent Kd; compound concentrations: 100 nM and 1000 nM (sheet 'Samples'), CATDS: 2.7091450445171202E-2; n = 1
# CDC42BPA = conditions: read-out: apparent Kd; compound concentrations: 100 nM and 1000 nM (sheet 'Samples'), CATDS: 1.9780691565578001E-2; n = 1
# CDC42BPB = conditions: read-out: apparent Kd; compound concentrations: 100 nM and 1000 nM (sheet 'Samples'), CATDS: 1.71408665149138E-2; n = 1
# CDK17 = conditions: read-out: apparent Kd; compound concentrations: 100 nM and 1000 nM (sheet 'Samples'), CATDS: 1.7217162863952602E-2; n = 1
# CIT = conditions: read-out: apparent Kd; compound concentrations: 100 nM and 1000 nM (sheet 'Samples'), CATDS: 2.24347173261998E-2; n = 1
# GSK3A = conditions: read-out: apparent Kd; compound concentrations: 100 nM and 1000 nM (sheet 'Samples'), CATDS: 4.2719516683869502E-2; n = 1
# GSK3B = conditions: read-out: apparent Kd; compound concentrations: 100 nM and 1000 nM (sheet 'Samples'), CATDS: 3.83672032367414E-2; n = 1
# IKBKE = conditions: read-out: apparent Kd; compound concentrations: 100 nM and 1000 nM (sheet 'Samples'), CATDS: 1.7325644717854999E-2; n = 1
# IRAK3 = conditions: read-out: apparent Kd; compound concentrations: 100 nM and 1000 nM (sheet 'Samples'), CATDS: 2.0418472541538401E-2; n = 1
# JAK2 = conditions: read-out: apparent Kd; compound concentrations: 100 nM and 1000 nM (sheet 'Samples'), CATDS: 0.192481748469752; n = 1
# LATS1 = conditions: read-out: apparent Kd; compound concentrations: 100 nM and 1000 nM (sheet 'Samples'), CATDS: 3.9734792534973799E-2; n = 1
# MARK2 = conditions: read-out: apparent Kd; compound concentrations: 100 nM and 1000 nM (sheet 'Samples'), CATDS: 2.5049968914142899E-2; n = 1
# MARK3 = conditions: read-out: apparent Kd; compound concentrations: 100 nM and 1000 nM (sheet 'Samples'), CATDS: 2.50648330516796E-2; n = 1
# MARK4 = conditions: read-out: apparent Kd; compound concentrations: 100 nM and 1000 nM (sheet 'Samples'), CATDS: 2.22913749693762E-2; n = 1
# MTOR = conditions: read-out: apparent Kd; compound concentrations: 100 nM and 1000 nM (sheet 'Samples'), CATDS: 2.8143895354302499E-2; n = 1
# PAK4 = conditions: read-out: apparent Kd; compound concentrations: 100 nM and 1000 nM (sheet 'Samples'), CATDS: 7.9705302542388501E-2; n = 1
# PAK6 = conditions: read-out: apparent Kd; compound concentrations: 100 nM and 1000 nM (sheet 'Samples'), CATDS: 0.106835733020908; n = 1
# PI4KB = conditions: read-out: apparent Kd; compound concentrations: 100 nM and 1000 nM (sheet 'Samples'), CATDS: 2.3618528560732301E-2; n = 1
# PIK3CA = conditions: read-out: apparent Kd; compound concentrations: 100 nM and 1000 nM (sheet 'Samples'), CATDS: 5.0539059632895601E-2; n = 1
# PIK3CD = conditions: read-out: apparent Kd; compound concentrations: 100 nM and 1000 nM (sheet 'Samples'), CATDS: 6.1879573349501601E-2; n = 1
# PIM2 = conditions: read-out: apparent Kd; compound concentrations: 100 nM and 1000 nM (sheet 'Samples'), CATDS: 1.8579492636517099E-2; n = 1
# PKN1 = conditions: read-out: apparent Kd; compound concentrations: 100 nM and 1000 nM (sheet 'Samples'), CATDS: 3.3974214988559501E-2; n = 1
# PKN2 = conditions: read-out: apparent Kd; compound concentrations: 100 nM and 1000 nM (sheet 'Samples'), CATDS: 1.8056964738192099E-2; n = 1
# PKN3 = conditions: read-out: apparent Kd; compound concentrations: 100 nM and 1000 nM (sheet 'Samples'), CATDS: 6.5050017907180402E-2; n = 1
# PRKACA = conditions: read-out: apparent Kd; compound concentrations: 100 nM and 1000 nM (sheet 'Samples'), CATDS: 2.14323323603763E-2; n = 1
# PRKACB = conditions: read-out: apparent Kd; compound concentrations: 100 nM and 1000 nM (sheet 'Samples'), CATDS: 2.3381704422051099E-2; n = 1
# PRKACG = conditions: read-out: apparent Kd; compound concentrations: 100 nM and 1000 nM (sheet 'Samples'), CATDS: 2.46536070948064E-2; n = 1
# PRKAG1 = conditions: read-out: apparent Kd; compound concentrations: 100 nM and 1000 nM (sheet 'Samples'), CATDS: 2.0047926729344401E-2; n = 1
# PRKCD = conditions: read-out: apparent Kd; compound concentrations: 100 nM and 1000 nM (sheet 'Samples'), CATDS: 1.7220600193925E-2; n = 1
# PRKG1 = conditions: read-out: apparent Kd; compound concentrations: 100 nM and 1000 nM (sheet 'Samples'), CATDS: 2.2056800835646401E-2; n = 1
# PRKX;PRKY = conditions: read-out: apparent Kd; compound concentrations: 100 nM and 1000 nM (sheet 'Samples'), CATDS: 5.5547171780811498E-2; n = 1
# ROCK2 = conditions: read-out: apparent Kd; compound concentrations: 100 nM and 1000 nM (sheet 'Samples'), CATDS: 2.36815478984151E-2; n = 1
# RPS6KA4 = conditions: read-out: apparent Kd; compound concentrations: 100 nM and 1000 nM (sheet 'Samples'), CATDS: 1.94570911667616E-2; n = 1
# RPS6KA5 = conditions: read-out: apparent Kd; compound concentrations: 100 nM and 1000 nM (sheet 'Samples'), CATDS: 1.9053083137800499E-2; n = 1
# RPS6KB1 = conditions: read-out: apparent Kd; compound concentrations: 100 nM and 1000 nM (sheet 'Samples'), CATDS: 1.8709076421106301E-2; n = 1
# STK16 = conditions: read-out: apparent Kd; compound concentrations: 100 nM and 1000 nM (sheet 'Samples'), CATDS: 1.87060817181595E-2; n = 1
# TAOK2 = conditions: read-out: apparent Kd; compound concentrations: 100 nM and 1000 nM (sheet 'Samples'), CATDS: 1.8592761990064401E-2; n = 1
# TGFBR1 = conditions: read-out: apparent Kd, n = 1
# ACVR1B = conditions: read-out: apparent Kd; compound concentrations:100 nM and 1000 nM (sheet 'Samples'); n = 1
# NQO2 = conditions: read-out: apparent Kd; compound concentrations:100 nM and 1000 nM (sheet 'Samples'); n = 1
# RIPK2 = conditions: read-out: apparent Kd; compound concentrations:100 nM and 1000 nM (sheet 'Samples'); n = 1
# TESK2 = conditions: read-out: apparent Kd; compound concentrations:100 nM and 1000 nM (sheet 'Samples'); n = 1
# TGFBR2 = conditions: read-out: apparent Kd; compound concentrations:100 nM and 1000 nM (sheet 'Samples'); n = 1
compound,measurement,setting,value
CCn1c(-c2nonc2N)nc2c(C#CC(C)(C)O)ncc(OCC3CCNCC3)c21.O=C(O)C(F)(F)F [GSK554170A],potency estimated from few doses,ADCK1,1500 nM
same,potency estimated from few doses,AKT1,520 nM
same,potency estimated from few doses,AKT2,616 nM
same,potency estimated from few doses,CDC42BPA,1440 nM
same,potency estimated from few doses,CDC42BPB,2430 nM
same,potency estimated from few doses,CDK17,2390 nM
same,potency estimated from few doses,CIT,993 nM
same,potency estimated from few doses,GSK3A,240 nM
same,potency estimated from few doses,GSK3B,295 nM
same,potency estimated from few doses,IKBKE,2320 nM
same,potency estimated from few doses,IRAK3,1310 nM
same,potency estimated from few doses,JAK2,25.1 nM
same,potency estimated from few doses,LATS1,275 nM
same,potency estimated from few doses,MARK2,744 nM
same,potency estimated from few doses,MARK3,743 nM
same,potency estimated from few doses,MARK4,1010 nM
same,potency estimated from few doses,MTOR,564 nM
same,potency estimated from few doses,PAK4,84.6 nM
same,potency estimated from few doses,PAK6,55.1 nM
same,potency estimated from few doses,PI4KB,865 nM
same,potency estimated from few doses,PIK3CA,178 nM
same,potency estimated from few doses,PIK3CD,126 nM
same,potency estimated from few doses,PIM2,1780 nM
same,potency estimated from few doses,PKN1,375 nM
same,potency estimated from few doses,PKN2,1980 nM
same,potency estimated from few doses,PKN3,116 nM
same,potency estimated from few doses,PRKACA,1130 nM
same,potency estimated from few doses,PRKACB,888 nM
same,potency estimated from few doses,PRKACG,775 nM
same,potency estimated from few doses,PRKAG1,1380 nM
same,potency estimated from few doses,PRKCD,2380 nM
same,potency estimated from few doses,PRKG1,1040 nM
same,potency estimated from few doses,PRKX;PRKY,151 nM
same,potency estimated from few doses,ROCK2,859 nM
same,potency estimated from few doses,RPS6KA4,1520 nM
same,potency estimated from few doses,RPS6KA5,1630 nM
same,potency estimated from few doses,RPS6KB1,1740 nM
same,potency estimated from few doses,STK16,1740 nM
same,potency estimated from few doses,TAOK2,1780 nM
same,potency estimated from few doses,"TGFBR1; compound concentrations: 100 nM and 1000 nM (sheet 'Samples'), CATDS: 1.75354561240674E-2",2210 nM
Cl.c1ccc(-c2n[nH]cc2-c2ccnc(-c3ccc(CN4CCOCC4)cc3)c2)nc1 [GW776245A],potency estimated from few doses,ACVR1B,335 nM
same,potency estimated from few doses,NQO2,243 nM
same,potency estimated from few doses,RIPK2,1080 nM
same,potency estimated from few doses,TESK2,1580 nM
same,potency estimated from few doses,TGFBR1; compound concentrations:100 nM and 1000 nM (sheet 'Samples'),51.8 nM
same,potency estimated from few doses,TGFBR2,1230 nM
